# Measured values taken from PubChem BioAssay (NCATS).
# Values without a mark were called inactive. Records with an inconclusive call do not appear. A call without a number means that no potency is given here. Calls of active or inactive are those of the source. Unless noted, the call rests on the fitted dose curve; in most records, active means well fitted curve in the direction sought with a large enough effect; inconclusive means small, poorly fitted or top-dose-only effect, or another doubt; inactive means no such curve, though single readings can be large; an effect the other way counts as inactive or inconclusive.
# Assays:
# [1] = biological target: Lysosomal acid glucosylceramidase (Homo sapiens) (UniProt P04062); experiment: Glucocerebrosidase-p2 (AID 348; in the data active means potency below about 10 µM; further: potency means the concentration at half of the fitted maximal effect); details: purified GBA, blue fluorogenic substrate, 40 min
# Summary of the method: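 Compounds titrated from 0.6 nM upwards against 0.2 nM enzyme in pH 5.9 citric acid/KH2PO4, taurocholate, tween-20; blue fluorogenic substrate 80 uM, 40 min room temperature, stopped and read Ex 365/Em 440 for AC50.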
# [2] = AP1 Signaling Pathway (AID 357; active means well fitted curve in either direction with a large enough effect, not every such curve was filed as active;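 further: ME-180 reporter cells stimulated with EGF at its EC50 level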); details: ME-180 AP-1-bla reporter, EGF-induced, beta-lactamase ratio, 5 h; at 7.69 µM (top of the series) unless noted
# Summary of the method: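 First, ME-180 AP-1-bla cells were cultured overnight at 37 °C in low-serum Opti-MEM. Next, titrated compounds with EC50 EGF were incubated 5 hours. Finally, CCF4 was added for 2.5 hours and the 460/530 nm ratio recorded.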
# [3] = biological target: Cytochrome P450 1A2 (Homo sapiens) (UniProt P05177); experiment: p450-cyp1a2 (AID 410; calls by dose curve; further: potency means the concentration at half of the fitted maximal effect)
# Summary of the method: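 Human CYP1A2 (20nM) demethylated Luciferin-ME at its Km (100uM) in 100mM KPO4. After 10 min compound preincubation, NADPH regeneration ran the reaction 60 min at room temperature. Luciferin was read by luminescence, normalized to 57 uM furafylline.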
# [4] = NFAT Signaling Pathway (AID 444; active means well fitted curve in either direction with a large enough effect, not every such curve was filed as active;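 further: carbachol stimulus at about its EC50 of 1 µM final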); details: Jurkat NFAT-bla M1, carbachol, beta-lactamase ratio, 5 h; at 7.69 µM (top of the series) unless noted
# Summary of the method: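 Jurkat cells with NFAT-driven β-lactamase reporter and co-expressed M1 receptor, stimulated with carbachol (final 1 uM, ~EC50), compound titration, 5 h at 37 °C. CCF4 loaded 1 h at RT; 460/530 nm ratio gave %activity and AC50.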
# [5] = Stat Signaling Pathway (AID 446; active means well fitted curve in either direction with a large enough effect, not every such curve was filed as active;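 further: ME-180 cervical cancer cells given 40 pM IL-6 alongside compound; SIE-controlled beta-lactamase reporter measured as 460/530 nm FRET emission ratio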); details: ME-180 SIE beta-lactamase reporter, IL-6 stimulated, 5 h; at 7.69 µM (top of the series) unless noted
# Summary of the method: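 ME-180 SIE-bla cells; overnight plating; cpd + IL-6 40 pM, 5 h, 37 C; LiveBLAzer 2.5 h RT; 460/530 nm emission ratio. Normalized to 300 pM IL-6 and 125 nM JAK inhibitor controls.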
# [6] = biological target: Glucocorticoid receptor (Homo sapiens) (UniProt P04150); experiment: GR-GFP Redistribution (AID 450;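 active means compounds whose dose series gives a full or clear partial fitted curve of increased nuclear translocation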; further: potency means the concentration at half of the fitted maximal effect); details: U2OS GR-GFP nuclear translocation, laser cytometry, 2 h
# [7] = biological target: Glucocorticoid receptor (Homo sapiens) (UniProt P04150); experiment: GR-EFC Redistribution (AID 451; calls by dose curve; further: potency means the concentration at half of the fitted maximal effect); details: CHO-K1 GR-EFC translocation, beta-gal luminescence, 2 h
# Summary of the method: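 CHO-K1 cells expressing nuclear EA and GR-ED fragments of b-gal; compounds titrated up to 46 uM final, 2 h at 37 C. GR nuclear translocation read as complemented b-gal luminescence after 1 h RT detection.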
# [8] = biological target: 3',5'-cyclic-AMP phosphodiesterase 4B (Homo sapiens) (UniProt Q07343); experiment: qHTS Assay for Inhibitors of PDE-IV (AID 607; active means well fitted activation curve with a large enough effect in the main read-out, with a control signal flat, not every such curve was filed as active)
# Summary of the method: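 ACTOne HEK293 cells carry a modified cAMP-gated CNG channel and express endogenous PDE4; plated 1000 cells/well, compounds up to 22.9 uM final. Membrane-potential dye fluorescence (ex 535/em 590) was read; parental cells received 10 uM forskolin + 100 uM RO 20-1724.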
# [9] = biological target: Cytochrome P450 3A4 (Homo sapiens) (UniProt P08684); experiment: qHTS Assay for Activators of Cytochrome P450 3A4 (AID 885); further: nearly all actives have a fitted effect of over 65% in size
# Summary of the method: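 20nM CYP3A4 + 25uM Luciferin-PPXE (=KM), 200mM KPO4; cpd 10 min RT; NADPH regen, 60 min RT; stop w/ detection buffer, 20 min; luminescence. Normalized to 57 uM ketoconazole.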
# [10] = Primary qHTS for small molecule stabilizers of the endoplasmic reticulum resident proteome: Secreted ER Calcium Modulated Protein (SERCaMP) assay (AID 1508630)
# Summary of the method: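 GLuc-SERCaMP-expressing SH-SY5Y cells, pretreated 16 h with compound, are challenged with thapsigargin to empty ER calcium stores; after 4 h, coelenterazine is added directly to the medium and luminescence is imaged.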
# [11] = biological target: Rap guanine nucleotide exchange factor 3 (Homo sapiens) (UniProt O95398); experiment: Confirmatory qHTS for antagonist of cAMP-regulated guanine nucleotide exchange factor 3 (EPAC1) (AID 1645880); further: nearly all actives have a fitted effect of over 55% in size; further: potency means the concentration at half of the fitted maximal effect
# Summary of the method: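 Nucleotide exchange uses 100 nM EPAC1, 250 nM RAP1B-BODIPY-GDP and 50 uM GDP, with compounds in a concentration-titration series. After 5 min at room temperature, fluorescence (480 nm ex/540 nm em) is read every 5 min for 30 min. Data are normalized to control ATA and DMSO.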
# [12] = biological target: Rap guanine nucleotide exchange factor 3 (Homo sapiens) (UniProt O95398); experiment: Confirmatory qHTS for agonist of cAMP-regulated guanine nucleotide exchange factor 3 (EPAC1) (AID 1645881); further: nearly all actives have a fitted effect of over 75% in size; further: potency means the concentration at half of the fitted maximal effect;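 on activation: EPAC1 catalysed release of BODIPY-GDP from Rap1B seen as fluorescence loss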
# [13] = biological target: Rap guanine nucleotide exchange factor 4 (Homo sapiens) (UniProt Q8WZA2); experiment: Confirmatory qHTS for agonist of cAMP-regulated guanine nucleotide exchange factor 4 (EPAC2) (AID 1645884);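 further: nucleotide exchange releases bodipy-GDP from Rap1 and this lowers its fluorescence; nearly all actives have a fitted effect of over 65% in size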; further: potency means the concentration at half of the fitted maximal effect
# [14] = biological target: Rap guanine nucleotide exchange factor 4 (Homo sapiens) (UniProt Q8WZA2); experiment: Confirmatory qHTS for antagonist of cAMP-regulated guanine nucleotide exchange factor 4 (EPAC2) (AID 1645885); further: nearly all actives have a fitted effect of over 25% in size
# [15] = biological target: Mitogen-activated protein kinase 10 (Mus musculus) (UniProt Q61831); experiment: JNK3 AlphaScreen Assay (AID 530; active means well fitted curve in either direction with a large enough effect, not every such curve was filed as active;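 further: kinase came from lysate of stimulated human HepG2 cells; signal reports phosphorylation of biotinylated GST-cJun 1-79 at Ser73 with 10 µM ATP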)
# Summary of the method: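 qHTS format: compounds tested as titrations against IL-1beta/TNF-alpha-activated HepG2 lysate JNK3 with biotin-GST-cJun substrate and 10 uM ATP at room temperature. Loss of anti-phospho-cJun AlphaScreen signal indicates inhibition.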
# [16] = Confirmation and Secondary Assay for Modulators of Hemoglobin Beta Chain Splicing at IVS2 654 locus (AID 910);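 further: HeLa cells stably carrying EGFP split by mutant beta-globin IVS2-654 intron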
# Summary of the method: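 HeLa cells stably expressing EGFP interrupted by β-globin IVS2-654 intron, seeded overnight in Opti-MEM/2% FCS, then treated 2 days at 37 °C. Restored splicing read as total peak GFP intensity per well by laser scanning cytometry (488 nm excitation, 500–520 nm emission); 500 nM antisense PNA as control.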
# [17] = Confirmation and Secondary Assay for Modulators of Hemoglobin Beta Chain Splicing at IVS2 705 locus (AID 930);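 further: HeLa cells stably expressing the EGFP-705 splicing reporter; GFP fluorescence per well restored by corrected splicing of the IVS2-705 intron in EGFP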
# Summary of the method: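 Assay measures total GFP intensity per well in HeLa EGFP-705 cells after 2 days with compound; mis-splicing normally truncates EGFP, so fluorescence indicates corrected splicing.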
# [18] = biological target: Dual specificity protein kinase CLK4 (Homo sapiens) (UniProt Q9HAZ1); experiment: qHTS Assay for Inhibitors of CDC-like Kinase 4 (ADP-FP Assay) (AID 1795);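 further: recombinant human CLK4 phosphorylating RS repeat peptide at 1 µM ATP; nearly all actives have a fitted effect of over 60% in size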
# Summary of the method: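 FP readout: Orange Transcreener ADP2 tracer (4 nM) plus ADP antibody, read after 30 min at room temperature. Kinase step: 6.25 nM Clk4, 100 uM RS peptide, 1 uM ATP, pH 7.5, 1 h.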
# [19] = biological target: Ubiquitin carboxyl-terminal hydrolase 1 (Homo sapiens) (UniProt O94782); experiment: Inhibitors of USP1/UAF1: Pilot qHTS (AID 504865);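 further: rhodamine fluorescence freed from ubiquitin-rhodamine substrate followed over time; top concentration of the series differs between compounds; nearly all actives have a fitted effect of over 35% in size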
# Summary of the method: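 1nM USP1/UAF1 + cpd, 15 min RT; start w/ Ub-Rho 150nM final; kinetic FL 480/540 nm, 6 reads q60 s. Buffer 50mM HEPES pH 7.8, 0.5mM EDTA, 1mM TCEP, 0.01% Tween-20, 0.1 mg/ml BSA.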
# Sequence of Dual specificity protein kinase CLK4 (Homo sapiens) (Q9HAZ1 whole entry, looked up): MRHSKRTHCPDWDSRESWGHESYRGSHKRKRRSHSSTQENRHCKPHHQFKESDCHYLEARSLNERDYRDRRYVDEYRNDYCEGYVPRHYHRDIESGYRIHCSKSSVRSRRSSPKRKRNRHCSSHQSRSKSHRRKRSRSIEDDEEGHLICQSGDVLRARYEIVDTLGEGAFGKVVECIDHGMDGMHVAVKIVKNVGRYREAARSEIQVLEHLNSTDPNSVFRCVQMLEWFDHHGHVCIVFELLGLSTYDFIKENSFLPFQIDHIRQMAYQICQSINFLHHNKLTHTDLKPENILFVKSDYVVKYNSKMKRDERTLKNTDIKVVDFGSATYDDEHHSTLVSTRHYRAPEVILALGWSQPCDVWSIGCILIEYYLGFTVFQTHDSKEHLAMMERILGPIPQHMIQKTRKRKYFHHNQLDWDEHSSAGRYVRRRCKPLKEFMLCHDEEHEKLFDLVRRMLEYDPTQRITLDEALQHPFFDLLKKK
# Sequence of Rap guanine nucleotide exchange factor 4 (Homo sapiens) (Q8WZA2 whole entry, looked up): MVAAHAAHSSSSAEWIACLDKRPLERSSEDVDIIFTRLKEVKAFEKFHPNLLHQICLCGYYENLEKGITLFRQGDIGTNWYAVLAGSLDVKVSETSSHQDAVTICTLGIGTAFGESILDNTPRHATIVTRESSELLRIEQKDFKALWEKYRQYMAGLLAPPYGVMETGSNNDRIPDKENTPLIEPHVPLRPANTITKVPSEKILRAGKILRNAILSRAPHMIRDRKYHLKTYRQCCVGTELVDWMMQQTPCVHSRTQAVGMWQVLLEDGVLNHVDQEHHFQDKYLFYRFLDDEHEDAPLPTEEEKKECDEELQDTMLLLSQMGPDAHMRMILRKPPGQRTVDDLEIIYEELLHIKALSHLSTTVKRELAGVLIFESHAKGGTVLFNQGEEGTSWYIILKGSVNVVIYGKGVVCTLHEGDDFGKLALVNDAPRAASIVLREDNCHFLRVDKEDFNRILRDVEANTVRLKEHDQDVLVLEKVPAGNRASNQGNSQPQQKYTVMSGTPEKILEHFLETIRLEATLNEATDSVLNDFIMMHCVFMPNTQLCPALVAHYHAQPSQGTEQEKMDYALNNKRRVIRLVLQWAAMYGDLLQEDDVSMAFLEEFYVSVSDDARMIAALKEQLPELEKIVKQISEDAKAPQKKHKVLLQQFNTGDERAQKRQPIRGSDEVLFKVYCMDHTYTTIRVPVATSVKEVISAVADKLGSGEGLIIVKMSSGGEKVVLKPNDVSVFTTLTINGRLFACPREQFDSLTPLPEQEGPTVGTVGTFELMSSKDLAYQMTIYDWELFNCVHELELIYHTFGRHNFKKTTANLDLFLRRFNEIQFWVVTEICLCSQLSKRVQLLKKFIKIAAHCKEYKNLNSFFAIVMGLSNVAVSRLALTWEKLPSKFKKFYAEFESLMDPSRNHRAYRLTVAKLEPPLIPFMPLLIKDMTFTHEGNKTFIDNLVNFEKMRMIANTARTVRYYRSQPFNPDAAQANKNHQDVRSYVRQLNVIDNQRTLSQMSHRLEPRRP
# Sequence of Cytochrome P450 3A4 (Homo sapiens) (P08684 whole entry, looked up): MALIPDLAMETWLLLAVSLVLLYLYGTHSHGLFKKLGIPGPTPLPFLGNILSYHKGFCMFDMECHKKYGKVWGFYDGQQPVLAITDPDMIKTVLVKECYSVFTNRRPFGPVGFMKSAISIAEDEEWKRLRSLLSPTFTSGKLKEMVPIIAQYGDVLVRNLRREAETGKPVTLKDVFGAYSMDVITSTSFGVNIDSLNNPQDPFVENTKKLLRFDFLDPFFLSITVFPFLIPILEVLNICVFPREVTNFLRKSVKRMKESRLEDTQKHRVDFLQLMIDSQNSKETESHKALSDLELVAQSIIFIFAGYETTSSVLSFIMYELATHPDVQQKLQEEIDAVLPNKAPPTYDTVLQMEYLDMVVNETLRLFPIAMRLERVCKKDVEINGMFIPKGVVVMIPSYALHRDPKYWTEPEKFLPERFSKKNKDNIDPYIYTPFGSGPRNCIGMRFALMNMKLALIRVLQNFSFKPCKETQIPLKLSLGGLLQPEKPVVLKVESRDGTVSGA
# Sequence of Cytochrome P450 1A2 (Homo sapiens) (P05177 whole entry, looked up): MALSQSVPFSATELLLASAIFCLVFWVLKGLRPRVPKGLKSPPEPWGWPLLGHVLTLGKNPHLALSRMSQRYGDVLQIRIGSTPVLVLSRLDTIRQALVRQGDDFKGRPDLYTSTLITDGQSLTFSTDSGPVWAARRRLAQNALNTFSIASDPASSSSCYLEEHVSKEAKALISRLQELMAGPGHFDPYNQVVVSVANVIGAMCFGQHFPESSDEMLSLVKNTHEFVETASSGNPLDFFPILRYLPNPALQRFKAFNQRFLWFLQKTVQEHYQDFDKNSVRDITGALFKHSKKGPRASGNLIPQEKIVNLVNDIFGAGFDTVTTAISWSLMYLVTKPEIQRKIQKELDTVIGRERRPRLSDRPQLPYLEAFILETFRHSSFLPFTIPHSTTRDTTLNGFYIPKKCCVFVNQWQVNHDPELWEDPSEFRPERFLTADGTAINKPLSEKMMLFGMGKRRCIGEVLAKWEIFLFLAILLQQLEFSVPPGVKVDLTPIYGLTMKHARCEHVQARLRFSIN
# Sequence of Ubiquitin carboxyl-terminal hydrolase 1 (Homo sapiens) (O94782 whole entry, looked up): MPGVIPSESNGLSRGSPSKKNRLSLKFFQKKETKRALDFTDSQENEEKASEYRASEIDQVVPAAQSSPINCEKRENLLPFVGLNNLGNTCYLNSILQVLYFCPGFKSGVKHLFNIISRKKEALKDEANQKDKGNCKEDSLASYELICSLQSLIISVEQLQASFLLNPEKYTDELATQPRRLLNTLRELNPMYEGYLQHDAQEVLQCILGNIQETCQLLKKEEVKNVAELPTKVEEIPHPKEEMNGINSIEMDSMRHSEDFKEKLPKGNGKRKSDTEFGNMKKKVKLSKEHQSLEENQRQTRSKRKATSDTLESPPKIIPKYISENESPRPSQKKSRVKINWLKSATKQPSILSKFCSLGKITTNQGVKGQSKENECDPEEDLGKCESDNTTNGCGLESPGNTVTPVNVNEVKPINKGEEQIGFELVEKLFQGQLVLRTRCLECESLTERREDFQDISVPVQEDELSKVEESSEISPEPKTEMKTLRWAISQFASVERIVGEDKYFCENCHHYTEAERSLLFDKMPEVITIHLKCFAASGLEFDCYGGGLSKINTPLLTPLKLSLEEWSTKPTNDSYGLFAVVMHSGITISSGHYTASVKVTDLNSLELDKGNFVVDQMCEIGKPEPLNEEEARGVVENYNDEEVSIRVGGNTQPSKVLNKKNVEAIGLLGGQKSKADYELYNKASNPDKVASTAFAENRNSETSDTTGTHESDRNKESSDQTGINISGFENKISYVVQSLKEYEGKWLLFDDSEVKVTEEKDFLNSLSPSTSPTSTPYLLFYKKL
# Sequence of Glucocorticoid receptor (Homo sapiens) (P04150 whole entry, looked up, the tested form may be a part): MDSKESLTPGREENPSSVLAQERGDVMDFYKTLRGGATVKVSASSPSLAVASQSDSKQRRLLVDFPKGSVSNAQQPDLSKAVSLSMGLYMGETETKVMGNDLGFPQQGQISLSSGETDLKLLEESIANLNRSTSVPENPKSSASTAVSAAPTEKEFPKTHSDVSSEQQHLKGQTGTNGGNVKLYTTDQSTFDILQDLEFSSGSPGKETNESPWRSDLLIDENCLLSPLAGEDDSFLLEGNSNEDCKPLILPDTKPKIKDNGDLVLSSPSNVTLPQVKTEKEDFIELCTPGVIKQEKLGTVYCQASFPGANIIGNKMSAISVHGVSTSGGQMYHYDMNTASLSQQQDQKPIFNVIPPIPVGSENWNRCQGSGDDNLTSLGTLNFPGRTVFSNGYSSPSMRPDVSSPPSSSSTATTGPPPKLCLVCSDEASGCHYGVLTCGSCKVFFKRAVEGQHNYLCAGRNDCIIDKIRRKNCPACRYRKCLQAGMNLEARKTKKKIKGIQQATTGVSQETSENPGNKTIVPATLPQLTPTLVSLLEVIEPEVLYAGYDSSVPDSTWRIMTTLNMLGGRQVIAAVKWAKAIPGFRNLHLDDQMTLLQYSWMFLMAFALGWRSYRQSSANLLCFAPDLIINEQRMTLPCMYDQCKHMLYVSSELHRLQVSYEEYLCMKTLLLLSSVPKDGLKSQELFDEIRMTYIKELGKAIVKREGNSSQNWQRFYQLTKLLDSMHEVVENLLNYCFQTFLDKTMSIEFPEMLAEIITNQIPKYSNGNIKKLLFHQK
# Sequence of 3',5'-cyclic-AMP phosphodiesterase 4B (Homo sapiens) (Q07343 whole entry, looked up): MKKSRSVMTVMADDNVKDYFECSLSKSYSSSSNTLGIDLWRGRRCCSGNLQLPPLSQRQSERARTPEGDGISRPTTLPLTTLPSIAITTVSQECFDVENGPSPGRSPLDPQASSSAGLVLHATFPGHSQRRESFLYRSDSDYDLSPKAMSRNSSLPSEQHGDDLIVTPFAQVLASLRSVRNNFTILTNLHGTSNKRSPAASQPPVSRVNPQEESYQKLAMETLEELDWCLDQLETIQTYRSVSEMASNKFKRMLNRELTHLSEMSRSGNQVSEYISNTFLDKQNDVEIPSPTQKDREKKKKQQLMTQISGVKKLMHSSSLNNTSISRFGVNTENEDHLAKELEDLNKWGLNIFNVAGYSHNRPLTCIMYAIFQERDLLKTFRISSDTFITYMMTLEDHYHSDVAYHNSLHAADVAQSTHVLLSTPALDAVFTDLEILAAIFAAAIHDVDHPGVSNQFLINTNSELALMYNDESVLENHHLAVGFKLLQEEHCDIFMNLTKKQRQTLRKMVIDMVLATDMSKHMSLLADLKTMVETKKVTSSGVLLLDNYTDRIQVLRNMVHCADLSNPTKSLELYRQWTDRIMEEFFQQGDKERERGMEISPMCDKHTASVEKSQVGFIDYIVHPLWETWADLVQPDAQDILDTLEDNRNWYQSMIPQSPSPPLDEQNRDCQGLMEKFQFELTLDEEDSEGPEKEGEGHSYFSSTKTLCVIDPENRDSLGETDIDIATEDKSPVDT
SMILES,Potency [1] [µM],"activity change, negative = inhibition [2] [%]",Potency [3],"activity change, negative = inhibition [4] [%]","activity, negative = inhibition [5] [%]",Potency [6] [µM],Potency [7] [µM],Potency [8],Potency [9],outcome [10],Potency [11],Potency [12],Potency [13],Potency [14],Potency [15],Potency [16],outcome [17],Potency [18],Potency [19]
CN(C)c1ncc2nc(CCc3ccccc3)c(=O)n(Cc3ccc(F)cc3)c2n1,> 11.4,8.4,10 µM (active),-4.39,13.2,> 9.22,> 46,inactive,inactive,inactive,inactive,inactive,inactive,inactive,–,–,–,–,–
c1ccc(CNc2ccnc(-c3ccc4c(c3)OCO4)n2)cc1,–,-19.4,0.398 µM (active),15.5,-18.3,> 46,> 46,–,inactive,inactive,inactive,–,–,inactive,inactive,inactive,inactive,–,–
COc1cc(/C=C\c2ccc(OC)cc2OC)cc(OC)c1,–,–,0.794 µM (active),–,–,> 46,> 46,inactive,inactive,inactive,inactive,inactive,inactive,–,–,–,–,–,–
N#CCCn1c(=O)c(-c2ccc(Cl)cc2)nc2cnc(Nc3ccccc3)nc21,> 11.4,-28,–,–,-24.6,> 9.22,> 46,inactive,–,inactive,inactive,–,79.3 µM (active),inactive,inactive,–,–,inactive,inactive
COc1ccc(C(=O)N2CCC3(CC2)CN(c2cccc(-c4ccccc4)c2)C3)cc1,> 11.4,-18.9,–,–,-19.1,–,> 46,inactive,–,inactive,inactive,inactive,inactive,inactive,–,–,–,–,–
COc1ccc(-n2c(=O)c(-c3cccs3)nc3cnc(Nc4cccc(OC)c4)nc32)cc1,> 11.4,-24.6,inactive,–,-11,–,> 46,–,inactive,inactive,inactive,–,–,inactive,inactive,–,–,–,–
Cn1cc(-c2nc3cnc(N4CCOCC4)nc3n(CCC#N)c2=O)c2ccccc21,> 11.4,-11.7,–,-7.6,-5.04,> 9.22,> 46,inactive,inactive,inactive,inactive,–,–,inactive,inactive,–,–,inactive,inactive
c1csc(CNc2ccnc(-c3ccc4c(c3)OCO4)n2)c1,–,–,0.316 µM (active),11.2,-12.2,> 46,> 46,–,inactive,inactive,inactive,–,–,inactive,inactive,–,–,–,inactive
Cn1c(=O)c(CCc2ccccc2)nc2cnc(Oc3ccccc3)nc21,> 11.4,-15.2,–,-7.88,-2.24,> 9.22,> 46,inactive,–,inactive,inactive,inactive,inactive,inactive,inactive,–,–,–,–
COCCn1c(=O)c(-c2ccc(OC)cc2)nc2cnc(Nc3cccc(OC)c3)nc21,> 11.4,-2.99,10 µM (active),-5.57,3.6,> 9.22,> 46,inactive,inactive,inactive,inactive,70.6 µM (active),70.6 µM (active),inactive,inactive,–,–,–,–
COCCn1c(=O)c(-c2cccs2)nc2cnc(Nc3ccccc3)nc21,> 11.4,5.47,–,–,14.8,> 9.22,–,–,–,inactive,inactive,inactive,–,inactive,inactive,–,–,–,–
COCCn1c(=O)c(-c2cc(F)cc(F)c2)nc2cnc(Nc3cccc(OC)c3)nc21,> 11.4,-16,2.51 µM (active),-16.5,-3.85,> 9.22,> 46,inactive,inactive,inactive,inactive,inactive,–,inactive,inactive,–,–,–,–
N#C/C(=C\c1ccc(O)c(O)c1)C(=O)OCCc1cccs1,–,–,–,–,–,> 46,> 46,inactive,inactive,inactive,12.5 µM (active),inactive,inactive,–,–,–,–,–,–
O=c1c(-c2cccs2)nc2cnc(N3CCOCC3)nc2n1CCc1ccccc1,> 11.4,13.2,–,19.8,18.4,> 9.22,> 46,–,inactive,inactive,inactive,–,–,inactive,–,–,–,inactive,–
